# Results taken from the supplement of paper PMC10681739.
# Biological target: RUNX1 (UniProt Q01196)
# Assay: RUNX1 binding intensity (PBM fluorescence) in presence of ETS1, normalised to RUNX1-only experiment (arbitrary fluorescence units); higher = stronger binding
# Details: RUNX1 concentration 2 nM; ETS1 concentration 25 nM
# Experimental: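 Cooperative gcPBM on 36-bp genomic probes with neighbouring ETS1 and RUNX1 sites. Recombinant human RUNX1 (2 nM) was incubated alone or with ETS1 (25 nM) and detected with anti-RUNX1 antibody plus Alexa488 secondary. Values are medians over 4 replicate spots; the RUNX1+ETS1 data were normalised to the RUNX1-only data. The probes sit in constant array flanks that are not printed.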
# 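Note: Full-length recombinant human ETS1 or RUNX1 bound to double-stranded 36-bp genomic probes on microarrays, detected by protein-specific primary antibody and Alexa488 secondary, spot fluorescence as median of four replicate spots.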
# Chain of RUNX1 (Q01196 whole entry): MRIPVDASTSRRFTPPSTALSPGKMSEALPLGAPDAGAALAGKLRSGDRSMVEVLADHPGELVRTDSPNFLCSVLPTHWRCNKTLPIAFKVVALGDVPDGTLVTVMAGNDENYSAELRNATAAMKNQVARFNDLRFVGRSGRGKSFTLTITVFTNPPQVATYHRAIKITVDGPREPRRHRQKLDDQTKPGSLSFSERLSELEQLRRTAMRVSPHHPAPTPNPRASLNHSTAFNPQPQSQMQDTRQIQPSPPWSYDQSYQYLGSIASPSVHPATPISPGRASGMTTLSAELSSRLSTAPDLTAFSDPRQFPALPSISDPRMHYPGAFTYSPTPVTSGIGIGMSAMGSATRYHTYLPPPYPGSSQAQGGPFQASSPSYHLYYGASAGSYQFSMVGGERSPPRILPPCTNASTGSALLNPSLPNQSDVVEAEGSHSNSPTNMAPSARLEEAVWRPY
row,Sequence,RUNX1 binding intensity
1,AGGGAACAGGAAATGCAAAAAACCACAAGGGACAAG,15800
2,ACCTTGCCTAGAGGAAGTGGTTTTTCGAATCTGAGT,1540
3,TCTCTTCCGTTCTCTGGTAGCTTTGTGGTAGCTTTG,2710
4,GGCCTGTCACACACAGGAAGCGGTCACAGAAAAGCT,2140
5,GACAATGAGCGCACAGGATGTGGTTTGGCGGCAGGG,3690
6,CATTTCAGTCCAGGATGTGGGTGCACACACCGCTTC,1430
7,CCTTCCTTCCTGCTGTGTACGTTGTGGTCACAGCAC,3550
8,AGGTTGAAAGCACTTCCGCTGCGGCCCCCGTAGGAA,1520
9,CCCGCTCACGCCGGAAGTGGTTTGCGTTTTCAAGAT,7390
10,CACTTCCTGTCAAAGCCAGTTCCTTAACCGCTTAGG,2930
11,TACGGGAACTTCCTTTTCTTGTGGTGTGGCCGGGTC,2050
12,GCGCGGACAGAGAAAGGATGTGGTATAGCAGAAAGT,884
13,AATTGAGACAGGAAATGTTGGTTTGTGGTCAGGCAC,3130
14,CATGCGTCACCTTCCTGTGTGGTCAGCAGTGCTTGC,1420
15,TCCTTAATGGTTCCGGCGGCAGGGACCGCAGCGACG,914
16,GCTTGCTCCCACAGGAAACCGCAGGCTTCGGGCACA,12000
17,GCCACATATTTCCTGTGACAACCCTGTGGTGTGGCT,1640
18,CAGAGAGCGGACTTCCGCGACGCGGGTAAGCCGGGC,894
19,GCCGGAAGCCACGCAGGGCCACGTCTGCGGTTCTGA,1220
